Shown are actives, neighbours in structure and some others; about 3.7% of the full set was active somewhere.
PLK1 PBD inh – qHTS for Inhibitors of PLK1-PDB (polo-like kinase 1 - polo-box domain): Primary Screen; Serine/threonine-protein kinase PLK1 (Homo sapiens), P53350; Plk1 PBD binding of FITC phosphopeptide, fluorescence polarization; Potency, µM, without a hit: max response, negative = inhibition, usual class: inhibitors; 360,000 tested, 2.8% active; AID 720504, 2013; further: potency means the concentration at half of the fitted maximal effect; series mostly up to about 57 µM; on the % scale 0 is the no-effect control and ±100 the full control effect; nearly all actives have a fitted effect of over 65% in size
WRN helicase inh – qHTS for Inhibitors of WRN Helicase; WRN helicase unwinding, fluorescent forked duplex, kinetic; Potency, µM (titrated, usually from 114 µM), for inactives: at the highest dose activity change, negative = inhibition, hits mostly inhibitors; 360,000 tested, 0.46% active; further: potency means the concentration at half of the fitted maximal effect; on the % scale 0 is the no-effect control and ±100 the full control effect; nearly all actives have a fitted effect of over 55% in size
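Enzyme (20 nM final) and test compound sit together 15 min at room temperature before substrate addition. Substrate is a single-forked duplex oligonucleotide (100 nM) labelled with fluorophore and quencher, with 2 mM ATP; helicase unwinding raises red fluorescence, read kinetically.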
FEN1 inhibitor – qHTS Assay for the Inhibitors of Human Flap endonuclease 1 (FEN1); Recombinant FEN1 flap cleavage, fluorescence, 15 min; P39748; Potency, µM (top dose mostly 114 µM), inactives show at the top dose activity change, negative = inhibition, most hits filed as inhibitors; 390,000 tested, 0.35% active; further: potency means the concentration at half of the fitted maximal effect; on the % scale 0 is the no-effect control and ±100 the full control effect; nearly all actives have a fitted effect of over 65% in size
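Concentration–response screening of FEN1 (10 nM): 15 min compound preincubation at room temperature, reaction started with 50 nM substrate and read at 0 and 15 min. Corrected, normalized data were fitted by a four-parameter Hill equation.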
PI5P4K alpha inh – qHTS for Inhibitors of phosphatidylinositol 5-phosphate 4-kinase (PI5P4K). Phosphatidylinositol 5-phosphate 4-kinase type-2 alpha (Homo sapiens), P48426. PI5P4Kalpha enzyme, ADP-Glo luminescence, 60 min; stronger effect = lower value. max response, %. 330,000 tested, 1.2% active; active means max response of -50% or lower; inconclusive means between -30% and -50%; inactive means -30% or higher; further: value at the top dose of about 77 µM; on the % scale 0 is the no-effect control and ±100 the full control effect
Target sequence (P48426 whole entry, looked up): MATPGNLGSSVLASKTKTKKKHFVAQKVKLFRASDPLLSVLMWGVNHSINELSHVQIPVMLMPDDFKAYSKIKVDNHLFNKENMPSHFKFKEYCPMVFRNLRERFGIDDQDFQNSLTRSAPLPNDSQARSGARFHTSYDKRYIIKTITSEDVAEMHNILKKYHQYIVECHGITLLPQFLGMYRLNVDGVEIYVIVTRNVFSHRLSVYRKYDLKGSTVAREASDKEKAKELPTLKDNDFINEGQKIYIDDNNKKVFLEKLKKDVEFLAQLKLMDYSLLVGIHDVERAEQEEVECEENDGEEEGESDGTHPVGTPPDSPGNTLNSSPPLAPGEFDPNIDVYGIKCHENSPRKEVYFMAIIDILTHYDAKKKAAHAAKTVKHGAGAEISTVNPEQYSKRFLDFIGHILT
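Reactions run in 0.038 M HEPES pH 7.4, 0.28 mM EGTA, 0.1% CHAPS and 5% DMSO, with PI5P4Kalpha, substrate, compound and 5 microM ATP final, one hour at room temperature. Readout is ADP-Glo luminescence.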
TCR activator – Activators of T cell receptors: qHTS campaign. 330,000 tested, under 10 active. Potency, µM (doses to about 9.22 µM), for the others: top-dose activation of IL-2 secretion, most hits filed as activators. AID 504894, 2011. primary human leukocytes, anti-CD3, IL-2 HTRF, 48 h; further: % of control where 0% means no effect
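Human primary leukocytes + a-CD3 beads + cpd, 48 hr; IL-2 in supernatant by HTRF (ex 320nm / em 665nm). No co-stimulatory signal supplied.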
VDR inhibitor – Inhibitors of the vitamin D receptor (VDR): qHTS; VDR-SRC2-3 peptide fluorescence polarization, 2 h; Potency, µM, without a hit: max response, negative = inhibition, hits mostly inhibitors; 400,000 tested, 0.93% active; AID 504847, 2011; further: potency means the concentration at half of the fitted maximal effect; on the % scale 0 is the no-effect control and ±100 the full control effect
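FP read-out; VDR + SRC2-3 coactivator peptide; 23 nl compound by pintool; 2 h RT incubation; reagents held at 4 deg C, protected from light.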
The depositor's hits bear a star; u = inconclusive; x = no result shown; [ ] = remark or other dose. Unless noted, the call rests on the fitted dose curve; in most records, active means well fitted curve in the direction sought with a large enough effect; inconclusive means small, poorly fitted or top-dose-only effect, or another doubt; inactive means no such curve, though single readings can be large; an effect the other way counts as inactive or inconclusive.

SMILES	PLK1 PBD inh	WRN helicase inh	FEN1 inhibitor	PI5P4K alpha inh	TCR activator	VDR inhibitor
O=C(CCNC(=O)c1ccccc1)Nc1cccnc1	27µM*	8%	0%	u	0%	-11%
O=C(O)CCC1CCCC1	x	x	x	x	x	2%
O=C(C[n+]1ccnc2ccccc21)c1ccc(Cl)cc1	x	x	0%	x	x	x
Cc1ccc(NC(=S)N2CCC(c3ccc(C)cc3)C2)cc1 (configuration not stated)	21µM*	-2%	u	-10	-1%	u
Cc1ccc2c(c1)nc(SCC(O)c1ccc(Br)cc1)n2C (configuration not stated)	x	x	-7%	x	x	-4%
O=C(NNc1c(Cl)cccc1Cl)c1sc2ccccc2c1Cl	x	x	1%	x	x	6%
O=S1(=O)C2CC3C=CC2(CN1Cc1cccc(F)c1)O3 (configuration not stated)	x	x	-3%	x	x	6%
COc1cc(CNCCNC(=O)c2nonc2N)ccc1OCc1ccc(Cl)nc1	30µM*	3%	17%	-29	6%	-30%
Cc1cc(C)n(-c2nc3ccccc3s2)n1	-4%	-2%	7%	4	6%	18%
O=C1c2[nH]nc(-c3ccccc3O)c2C(c2ccc(F)cc2)N1CCO (configuration not stated)	x	x	26%	x	x	-2%
O=S(=O)(Nc1nc2ccc(S(=O)(=O)N3CCCC3)cc2s1)c1ccc(F)cc1	17µM*	-2%	-5%	x	4%	-6%
COc1cccc(-n2nnnc2SCC(=O)Nc2ccccc2OC)c1	-1%	6%	-8%	0	-1%	3%
COCc1c(C(=O)OCC(=O)c2ccc[nH]2)oc2ccccc12	-14%	9%	-12%	-4	6%[46.1 µM]	-6%
O=c1cc(S(=O)(=O)Cc2ccccc2)[nH]c(=O)[nH]1	-20%	-4%	2%	-66*	7%	-10%
Clc1ccc(CNc2ncnc3nc[nH]c23)cc1	x	x	-15%	x	x	-12%
CCCn1c(NC(=O)c2ccc(C)cc2)nc2ccccc21	27µM*	12%	1%	-3	-3%	-20%
O=C(CCCN1C(=O)/C(=C/c2ccccc2)SC1=S)Nc1ccc(C(=O)O)c(O)c1	u	-1%	-6%	-26	1%	u
Cc1cc(C)n(CC(C)NC(=O)c2cc(COc3c(F)cccc3F)on2)n1 (configuration not stated)	19µM*	2%	-2%	-14	7%	u
CC(C)C(C(=O)O)N1C(=O)/C(=C/c2cccn2C)SC1=S (configuration not stated)	40%	-1%	-4%	0	2%[46.1 µM]	2%
COc1ccc(NC(=O)CCNS(=O)(=O)c2cccc3nsnc23)cc1Cl	x	x	0%	x	x	-16%
Cc1cc(C)nc(SCC(=O)Nc2ccc(S(=O)(=O)Nc3ncccn3)cc2)n1	3%	-1%	3%	-1	6%	17%
CCOc1ccc2nc3cc(N)ccc3c(N)c2c1	x	x	x	x	x	13µM*
CC1=CC(=O)C(C(C)C)=C/C1=N\OC(=O)c1cccc2nc(C)oc12	-29%	5%	3%	7	-4%[46.1 µM]	-15%
CCCNC(=O)C1CC(=O)N(c2ccc(OCc3ccc(Cl)cc3)cc2)C1 (configuration not stated)	-19%	-17%	1%	-6	x	-6%
S=c1[nH]nc(Cc2cccc3ccccc23)o1	-12%	0%	0%	4	3%[46.1 µM]	-1%
SMILES	PLK1 PBD inh	WRN helicase inh	FEN1 inhibitor	PI5P4K alpha inh	TCR activator	VDR inhibitor
Nc1cc(=O)[nH]c(SCC(=O)Nc2cc([N+](=O)[O-])ccc2Cl)n1	21µM*	4%	0%	-24	0%	-15%
COc1ccc(C(=O)N/C(=C/c2cccnc2)C(=O)Nc2cccc(C(C)=O)c2)cc1OC	30µM*	7%	15%	-8	-3%	-14%
Cc1[nH][nH]c(=O)c1C(c1ccc(O)c([N+](=O)[O-])c1)c1c(C)[nH][nH]c1=O	-8%	-18%	-18%	-11	1%[46.1 µM]	4%
Fc1c(F)c(F)c(/C=N/NC(=S)Nc2cccnc2)c(F)c1F	-6%	4%	4%	-11	7%	-15%
CC(C)(C)c1ccc(C(=O)C[n+]2cccc(Br)c2)cc1	x	x	-2%	x	x	x
O=C(O)Cn1nc(-c2ccccc2)oc1=O	0%	5%	-10%	-4	1%	4%
CN(Cc1ccco1)c1nc(-c2ccoc2)nc2ccccc12	x	x	x	x	x	45µM*
Cc1cc([N+](=O)[O-])nn1CCCC(=O)Nc1sc2c(c1C(N)=O)CCCC2	4.7µM*	-34%	7%	u	-1%[46.1 µM]	32µM*
O=S(=O)(c1ccc(=S)[nH]c1)N1CCN(Cc2ccccc2)CC1	u	-24%	2%	6	-3%	79µM*
CCN(CC)S(=O)(=O)c1ccc(Cl)c(NC(=O)c2ccccc2C)c1	21µM*	3%	7%	6	2%	-19%
COc1cc(NCc2ccc3nc(N)nc(N)c3c2C)cc(OC)c1OC	x	x	x	x	x	25µM*
Cc1ccc(-n2c(=O)c3c(cnn3C)n(Cc3ccc(Cl)cc3)c2=O)cc1	x	x	7%	x	x	89µM*
CC(=O)c1cc(-c2ccccc2)n(CC(=O)N2CCC(N3CCCCC3)CC2)c1C	-1%	-13%	9%	6	5%	19%
